The results in this text go back to PubChem BioAssay (Tox21).

Molecules are shown by their SMILES. Results filed as inconclusive are left out. Where a call stands in place of a potency, no number is given. Active and inactive are the calls of the source. The call rests on the fitted dose curve.

Assay [1] addresses Acetylcholinesterase (Homo sapiens) (UniProt P22303). In words: Acetylcholinesterase (AChE) small molecule antagonists: enzyme-based qHTS assay (AID 1347397). Further: nearly all actives have a fitted effect of over 55% in size. The following applies: Potency: AChE enzyme activity inhibition; outcome: AChE enzyme activity inhibition. The gist of the method: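 Recombinant human AChE, dispensed at 50 mU/mL, was preincubated with Tox21 10K compounds or DMSO vehicle for 30 min at room temperature. DTNB plus acetylthiocholine was then added, and thiocholine was measured colorimetrically after a further 10 min.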

Assay [2] has the same target. In words: Acetylcholinesterase (AChE) small molecule antagonists: enzyme-based qHTS assay with human liver microsomes (AID 1347399). Further: nearly all actives have a fitted effect of over 60% in size. The conditions noted are these: Potency: qHTS inhibition; outcome: qHTS inhibition. A digest of the protocol: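 Recombinant human AChE (50 mU/mL in the enzyme mix) and human liver microsomes (0.25 mg/mL final) were preincubated with compound and NADPH (0.25 mg/mL final) for 30 min at 37 C. Acetylthiocholine/DTNB was then added; thiocholine was read colorimetrically after 10 min at room temperature.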

For assay [3] the target is unchanged. As to the kind of experiment: Acetylcholinesterase (AChE) small molecule antagonists: fluorescence cell-based qHTS assay (AID 1347398). Further: nearly all actives have a fitted effect of over 50% in size. Further: potency means the concentration at half of the fitted maximal effect. The conditions noted are these: Potency: AChE activity; outcome: AChE activity. A digest of the protocol:
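Human SH-SY5Y cells were plated overnight at 37 C, exposed to compound for 30 min at 37 C, 5% CO2, then given acetylthiocholine plus Thiolite Green for 40 min at room temperature; thiocholine fluorescence (Ex/Em 490/520 nm) reports endogenous AChE activity.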

Sequence of Acetylcholinesterase (Homo sapiens) (P22303 whole entry, looked up): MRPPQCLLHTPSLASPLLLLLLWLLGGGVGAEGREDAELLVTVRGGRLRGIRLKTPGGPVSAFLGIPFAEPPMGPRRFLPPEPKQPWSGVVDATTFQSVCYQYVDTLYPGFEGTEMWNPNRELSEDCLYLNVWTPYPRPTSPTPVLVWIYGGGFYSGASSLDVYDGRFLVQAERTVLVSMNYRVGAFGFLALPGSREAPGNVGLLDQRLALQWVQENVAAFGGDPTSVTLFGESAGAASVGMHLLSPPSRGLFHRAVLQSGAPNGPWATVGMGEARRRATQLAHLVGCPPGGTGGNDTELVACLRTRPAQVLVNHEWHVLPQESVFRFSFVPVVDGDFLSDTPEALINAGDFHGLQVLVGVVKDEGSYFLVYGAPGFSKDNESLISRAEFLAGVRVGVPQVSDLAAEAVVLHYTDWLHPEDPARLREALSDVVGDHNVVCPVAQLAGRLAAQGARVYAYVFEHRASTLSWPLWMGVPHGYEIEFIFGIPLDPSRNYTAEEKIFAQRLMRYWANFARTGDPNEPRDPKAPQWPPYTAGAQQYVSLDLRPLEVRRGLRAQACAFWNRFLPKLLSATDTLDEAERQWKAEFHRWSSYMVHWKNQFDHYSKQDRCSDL

As to `CN1CCCCC1CCN1c2ccccc2Sc2ccc(S(C)=O)cc21` (stereo not given), the Potency result in assay [1] and in assay [2] was “inactive” in each case.

Turning to `NS(=O)(=O)c1cc2c(cc1Cl)NC(CSCc1ccccc1)=NS2(=O)=O`, the Potency result in assay [1] and in assay [2] was “inactive” throughout. For the compound `C/C=C1\C(=O)C[C@H]2[C@@H]3CCC4=CC(=O)CC[C@]4(C)[C@H]3CC[C@]12C`, the Potency entry in assay [1] and in assay [2] was “inactive” each time.

For the compound `O=C1C=CC(=O)N1`, the Potency result in assay [1] and in assay [2] was “inactive” throughout.

As for `COCCOc1cc2cc(C(=O)NC3CCN(C(C)C)CC3)n(CC(=O)Nc3ccc(Cl)cn3)c2cn1`, the Potency result in assay [1] and in assay [2] was “inactive” in each case. `NC(N)=N/N=C/c1c(Cl)cccc1Cl`: the Potency result in assay [1] and in assay [2] was “inactive” throughout. For the compound `Cc1cc(O)ccc1N`, the Potency entry in assay [1] and in assay [2] was “inactive” in each case. For the compound `CN1CCC(=C2c3ccccc3CCc3sccc32)CC1`, the Potency entry in assay [1] and in assay [2] was “inactive” in each case. For the compound `CN(C)CCC=C1c2ccccc2C=Cc2ccccc21`, the call in assay [1] and in assay [2] was inactive. Regarding `CC1(COc2ccc(CC3SC(=O)NC3=O)cc2)CCCCC1` (stereo not given), the Potency entry in assay [1] and in assay [2] was “inactive” throughout. In the case of `CCN1CCCC1CNC(=O)c1cc(S(=O)(=O)CC)c(N)cc1OC` (stereo not given), the Potency in assay [3] is 13.8 µM (active).

Turning to `OCc1cc(C(O)CNCCCCCCOCCCCc2ccccc2)ccc1O` (stereo not given), the Potency entry in assay [1] and in assay [2] was “inactive” throughout.

For the compound `CC(C)C[P+](C)(CC(C)C)CC(C)C`, the Potency result in assay [1] and in assay [2] was “inactive” each time. With `COc1ccc2cc1Oc1ccc(cc1)C[C@H]1c3c(cc4c(c3Oc3cc5c(cc3OC)CCN(C)[C@@H]5C2)OCO4)CCN1C`, the Potency result in assay [1] and in assay [2] was “inactive” throughout.

With `C/C=C1/C(=O)C[C@H]2[C@@H]3CCC4=CC(=O)CC[C@]4(C)[C@H]3CC[C@]12C`, the Potency result in assay [1] and in assay [2] was “inactive” throughout. Consider `CO/N=C1\CN(c2nc3c(cc2F)c(=O)c(C(=O)O)cn3C2CC2)CC1CN` (stereo not given), for which the compound was called inactive in assay [1] and in assay [2].

Consider `CSc1nc(NC2CC2)nc(NC(C)(C)C)n1`, for which the Potency entry in assay [1] and in assay [2] was “inactive” each time. With `COc1ccnc2c1CCCCC2S(=O)c1nc2ccccc2[nH]1` (stereo not given), the Potency result in assay [1] and in assay [2] was “inactive” each time. As to `C1CCC(C(CC2CCCCN2)C2CCCCC2)CC1` (stereo not given), the Potency entry in assay [1] and in assay [2] was “inactive” throughout. On to `O=C1c2ccccc2S(=O)(=O)N1CCCCN1CCN(c2ncccn2)CC1`, for which the Potency entry in assay [1] and in assay [2] was “inactive” in each case. As to `[Cu+]`, the Potency entry in assay [3] was “inactive”.
